# Assay results from PubChem BioAssay.
# “And” between values parts separate entries of the source, which are not always exact repeats. Equal values may be shown once. The source made the active and inactive calls.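 The calls were made as follows, unless noted: active = thallium flux through the channel raised or lowered by more than 3 SD from vehicle-only wells, actives on both sides; inactive = the rest.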
# Assays:
# [1] = stimulators of nuclear beta-catenin in C2C12, primary screen, imaging, WNT3A-conditioned medium, mouse C2C12, NPC library (AID 1117326; in the data active = nuclear beta-catenin stimulation mostly above about 4.2%, no sharp cut-off; inactive = mostly below about 10%); conditions: stronger effect = higher value
# [2] = stimulators of insulin release from INS-1E, primary screen, cell-based, 5 mM glucose, NPC library (AID 1117329;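 active = compound raises insulin release from rat beta cells at 5 mM glucose, no numeric limit stated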); conditions: rat INS-1E insulin secretion, at 10 µM, stronger effect = higher value
# [3] = growth inhibition of GSK3B-pretreated HCT116 cells – cell-based, CellTiter-Glo, 0.2 to 20 µM (AID 1117336;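 active = compounds lowering colon cancer cell viability after pretreatment blocking the GSK3B kinase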); conditions: HCT116 viability after GSK3B inhibitor, at 20 µM, stronger effect = higher value
# [4] = inhibition of endothelial tube formation, primary screen, imaging, VEGF stimulated, CD31 staining, tube area, NPC library (AID 1117340;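 active = compound that reduces growth-factor-driven endothelial tube area in a mixed cell culture, no cutoff stated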); conditions: VEGF-stimulated ADSC/ECFC co-culture, at 10 µM, stronger effect = higher value
# [5] = glucagon-like peptide 1 release enhancers, primary assay, NCI-H716 cell line, NPC library (AID 1117341;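 active = compound raises GLP1 secretion from the human gut endocrine cells, with no numeric limit stated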); conditions: NCI-H716 cells, at 10 µM, stronger effect = higher value
# [6] = HCT116 colon cancer cell growth inhibition, primary screen, CellTiter-Glo luminescence, NPC library (AID 1117342;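 active = compounds that lower survival of HCT116 colon cancer cells in the luminescence readout, no numeric limit stated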); conditions: at 20 µM (top of the series)
# [7] = CellTiter-Glo luminescent readout of SW480 viability loss, NPC library primary (AID 1117343;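 active = compounds that lower viability of the colon cancer cells in the luminescence readout, with no numeric limit stated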); conditions: CellTiter-Glo luminescence; at 20 µM (top of the series)
# [8] = decreased DLD-1 cellular survival, CellTiter-Glo luminescent readout, NPC compound collection, primary HTS (AID 1117346;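 active = compounds that lower survival of DLD-1 colon cancer cells in the luminescence readout, no cutoff given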); conditions: DLD-1 viability, CellTiter-Glo luminescence; at 20 µM (top of the series)
# [9] = molecular target: 6-phosphogluconate dehydrogenase, decarboxylating (Homo sapiens) (UniProt P52209); test: 6PGD enzyme inhibitors, primary screen, biochemical, human, recombinant enzyme, NADPH absorbance (AID 1159550;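 active = at least 20% inhibition of 6-phosphogluconate dehydrogenase activity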); conditions: recombinant 6PGD, NADPH absorbance 341 nm; at 10 µM; stronger effect = higher value
# [10] = modulation of C. elegans fzo-1 (AID 1259413; call rule not given here;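 also: fzo-1 mutant C. elegans worms in liquid wells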); conditions: C. elegans fzo-1 modulator screen, mean read-out; stronger effect = higher value
# [11] = differential killing of epithelial or mesenchymal cells, primary screen, imaging, PC-3E GFP, TEM4-18 mCherry, co-culture (AID 1345086;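 active = compounds killing one labelled cell type while sparing the other, by normalised counts and ratio limits, not self-fluorescent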;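 as to all read-outs here: cells exposed to compound for 72 h before imaging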;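 as to red/green cell ratio (normalised): normalised mesenchymal count divided by normalised epithelial count so high means epithelial killing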); conditions: imaging cell counts, at 1 µM; for red/green cell ratio (normalised): actives lie on both sides, counts scaled to control wells, 1 = unselective
# [12] = survival rescue of mitochondrial mutant cells in low glucose, primary screen, MELAS cybrids, Rieske KO mouse fibroblasts, CellTiter-Glo (AID 1508586;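 active = mean z-score across replicates of 1.96 or higher in either the MELAS or the Rieske mutant cell line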;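 also: z relative to plate mean and SD of compound and empty wells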)
# [13] = molecular target: NAD(+) hydrolase SARM1 (Homo sapiens) (UniProt Q6SZW1); test: SARM1 TIR NADase inhibitors, cell lysate, NAD-Glo luminescence (AID 1508614;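 active = compound whose remaining NAD level is above about 45 nM, limit read from the data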;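 also: higher remaining NAD means stronger inhibition of SARM1 NADase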); conditions: SAM-TIR HEK293T lysate NADase, at 1 µM, stronger effect = higher value
# [14] = molecular target: Mitogen-activated protein kinase 7 (Homo sapiens) (UniProt Q13164); test: ERK5 transactivation activators in reporter cells, primary screen, cell-based, HTS (AID 1508626;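 active = luciferase signal above three times the same-plate solvent-only control wells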;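 also: luciferase driven by Gal4-ERK5 fusion binding five Gal4 sites before minimal TATA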); conditions: HeLa Gal4-ERK5 transactivation, 18 h, at 5 µM, stronger effect = higher value
# [15] = test system: F380Y; test: modulators of BK channel variants, profiling panel, selectivity assay, cell-based, U2OS BacMam, thallium flux, beta subunits (AID 1259406); conditions: at 30 µM;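 also: initial slope of Thallos dye fluorescence rise after thallium is added; log ratio against the mean of 0.3% DMSO vehicle wells on the same plate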
# [16] = test system: F380Y/beta1; test: as above; conditions: at 30 µM
# [17] = test system: F380Y/beta2Delta; test: as above; conditions: at 30 µM
# [18] = measured here: epithelial PC-3E GFP cell survival
# [19] = measured here: mesenchymal TEM4-18 mCherry cell survival
# [20] = MELAS cybrid survival, CellTiter-Glo 48 h, stronger effect = higher value
# [21] = Rieske KO mouse fibroblast survival, CellTiter-Glo 72 h
# Sequence of 6-phosphogluconate dehydrogenase, decarboxylating (Homo sapiens) (P52209 whole entry, looked up): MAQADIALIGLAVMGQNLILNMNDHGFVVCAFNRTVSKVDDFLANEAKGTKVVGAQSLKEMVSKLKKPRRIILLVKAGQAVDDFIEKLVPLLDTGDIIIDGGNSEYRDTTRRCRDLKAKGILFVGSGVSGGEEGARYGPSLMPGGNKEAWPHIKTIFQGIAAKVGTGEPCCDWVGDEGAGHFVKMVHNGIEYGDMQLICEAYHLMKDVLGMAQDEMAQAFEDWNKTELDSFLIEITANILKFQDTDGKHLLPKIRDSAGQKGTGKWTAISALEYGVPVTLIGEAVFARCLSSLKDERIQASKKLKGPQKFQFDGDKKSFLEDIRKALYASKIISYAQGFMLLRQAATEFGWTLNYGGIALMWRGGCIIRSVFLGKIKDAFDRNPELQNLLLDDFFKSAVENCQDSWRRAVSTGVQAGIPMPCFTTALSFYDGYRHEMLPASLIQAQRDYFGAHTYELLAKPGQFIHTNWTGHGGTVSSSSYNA
# Sequence of Mitogen-activated protein kinase 7 (Homo sapiens) (Q13164 whole entry, looked up, the tested form may be a part): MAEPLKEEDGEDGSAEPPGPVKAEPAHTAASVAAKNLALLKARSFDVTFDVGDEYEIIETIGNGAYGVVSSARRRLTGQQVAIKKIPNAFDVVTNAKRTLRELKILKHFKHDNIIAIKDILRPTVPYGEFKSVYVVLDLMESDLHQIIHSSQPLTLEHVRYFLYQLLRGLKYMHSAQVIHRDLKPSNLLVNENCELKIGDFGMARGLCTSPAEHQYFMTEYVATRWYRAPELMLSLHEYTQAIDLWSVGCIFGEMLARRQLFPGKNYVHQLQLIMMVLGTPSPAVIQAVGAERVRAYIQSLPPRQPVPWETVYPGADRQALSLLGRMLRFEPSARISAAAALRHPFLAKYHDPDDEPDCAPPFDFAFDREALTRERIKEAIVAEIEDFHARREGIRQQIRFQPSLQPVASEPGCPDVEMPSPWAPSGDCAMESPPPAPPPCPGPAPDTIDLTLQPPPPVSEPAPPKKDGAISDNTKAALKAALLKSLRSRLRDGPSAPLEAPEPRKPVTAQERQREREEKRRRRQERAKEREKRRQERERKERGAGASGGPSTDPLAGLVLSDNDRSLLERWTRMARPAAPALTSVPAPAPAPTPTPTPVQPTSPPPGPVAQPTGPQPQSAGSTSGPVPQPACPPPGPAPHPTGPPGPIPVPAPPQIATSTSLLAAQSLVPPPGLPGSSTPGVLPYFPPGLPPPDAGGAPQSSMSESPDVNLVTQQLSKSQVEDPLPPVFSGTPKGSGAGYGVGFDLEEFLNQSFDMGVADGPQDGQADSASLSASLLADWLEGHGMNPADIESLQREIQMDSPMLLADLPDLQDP
# Sequence of NAD(+) hydrolase SARM1 (Homo sapiens) (Q6SZW1 whole entry, looked up, the tested form may be a part): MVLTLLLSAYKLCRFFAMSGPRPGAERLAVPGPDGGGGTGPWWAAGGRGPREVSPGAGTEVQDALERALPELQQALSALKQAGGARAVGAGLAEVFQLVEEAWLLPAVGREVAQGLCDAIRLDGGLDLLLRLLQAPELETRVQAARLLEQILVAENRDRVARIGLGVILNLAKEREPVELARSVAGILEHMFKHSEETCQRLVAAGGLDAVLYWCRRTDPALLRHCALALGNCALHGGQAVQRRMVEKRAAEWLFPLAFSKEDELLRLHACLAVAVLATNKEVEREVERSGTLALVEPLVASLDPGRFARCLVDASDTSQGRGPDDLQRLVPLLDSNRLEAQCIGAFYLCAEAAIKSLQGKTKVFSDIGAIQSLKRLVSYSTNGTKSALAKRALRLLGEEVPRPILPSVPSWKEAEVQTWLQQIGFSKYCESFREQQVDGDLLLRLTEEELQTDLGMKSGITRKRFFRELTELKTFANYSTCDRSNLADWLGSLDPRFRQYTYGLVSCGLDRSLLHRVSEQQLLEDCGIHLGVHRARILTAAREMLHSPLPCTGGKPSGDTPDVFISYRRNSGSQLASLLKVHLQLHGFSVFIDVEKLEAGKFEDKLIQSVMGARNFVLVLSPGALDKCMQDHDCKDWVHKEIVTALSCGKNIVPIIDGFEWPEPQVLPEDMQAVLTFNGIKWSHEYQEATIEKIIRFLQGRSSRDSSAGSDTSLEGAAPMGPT
structure (smiles),measurement,setting,value
CCCc1nc2c(C)cc(-c3nc4ccccc4n3C)cc2n1Cc1ccc(-c2ccccc2C(=O)O)cc1,nuclear beta-catenin stimulation,[1]; at 10 µM,3.7% (inactive)
same,nuclear beta-catenin stimulation,"[1]; stimulation, at 2 µM",1.8%
same,insulin secretion stimulation,[2],-0.5% (inactive)
same,viability decrease,[3],-22.6% (inactive)
same,tube area decrease,[4],8% (inactive)
same,GLP1 secretion stimulation,[5],1.1% (inactive)
same,inhibition of viability,[6],42% (inactive)
same,viability decrease (inhibition),[7],94.1% (active)
same,viability decrease (inhibition),[8],36.3% (inactive)
same,inhibition,[9],2.16% (inactive)
same,mean signal,[10],236 (inactive)
same,red/green cell ratio (normalised),[11],0.63 (inactive)
same,normalised cell number,[11]; [18],1.26
same,normalised cell number,[11]; [19],0.8
same,z-score,[12]; [20],-0.258 (inactive) and 0.956 (inactive) and -0.424 (inactive)
same,z-score,[12]; [21],0.516 and 0.961 and -0.332
same,remaining NAD,[13],10 nM (inactive)
same,luciferase signal,[14],96 AU (inactive)
same,log fold change Tl+ flux,[15],-0.0745 (inactive)
same,log fold change Tl+ flux,[16],0.00163 (inactive)
same,log fold change Tl+ flux,[17],0.025 (inactive)
NNC(=O)c1ccncc1,nuclear beta-catenin stimulation,[1]; at 10 µM,-1.9% (inactive)
same,nuclear beta-catenin stimulation,"[1]; stimulation, at 2 µM",-1.2%
same,insulin secretion stimulation,[2],-0.1% (inactive)
same,viability decrease,[3],-2.7% (inactive)
same,tube area decrease,[4],-10.4% (inactive)
same,GLP1 secretion stimulation,[5],0.3% (inactive)
same,inhibition of viability,[6],9.9% (inactive)
same,viability decrease (inhibition),[7],10.1% (inactive)
same,viability decrease (inhibition),[8],6.5% (inactive)
same,inhibition,[9],6.29% (inactive)
same,mean signal,[10],247 (inactive)
same,red/green cell ratio (normalised),[11],1.18 (inactive)
same,normalised cell number,[11]; [18],1.01
same,normalised cell number,[11]; [19],1.19
same,z-score,[12]; [20],-0.127 (inactive) and -0.162 (inactive) and -0.645 (inactive)
same,z-score,[12]; [21],0.295 and -0.273 and 1.51
same,remaining NAD,[13],10 nM (inactive)
same,luciferase signal,[14],36 AU (inactive)
same,log fold change Tl+ flux,[15],0.00909 (inactive)
same,log fold change Tl+ flux,[16],0.0138 (inactive)
same,log fold change Tl+ flux,[17],0.00988 (inactive)
COc1ccccc1OCCNCC(O)COc1cccc2[nH]c3ccccc3c12 (centres undefined),nuclear beta-catenin stimulation,[1]; at 10 µM,10.7% (inactive)
same,nuclear beta-catenin stimulation,"[1]; stimulation, at 2 µM",2%
same,insulin secretion stimulation,[2],1.9% (inactive)
same,viability decrease,[3],7.2% (inactive)
same,tube area decrease,[4],60.9% (active)
same,GLP1 secretion stimulation,[5],11.2% (inactive)
same,inhibition of viability,[6],83.7% (active)
same,viability decrease (inhibition),[7],112% (active)
same,viability decrease (inhibition),[8],90.5% (active)
same,inhibition,[9],6.21% (inactive)
same,mean signal,[10],201 (inactive)
same,red/green cell ratio (normalised),[11],1.11 (inactive) and 0.93 (inactive)
same,normalised cell number,[11]; [18],1.02 and 1.07
same,normalised cell number,[11]; [19],1.13 and 1
same,z-score,[12]; [20],-0.281 (inactive) and 0.201 (inactive) and -0.32 (inactive)
same,z-score,[12]; [21],-0.463 and 1.15 and -0.0666
same,remaining NAD,[13],14 nM (inactive) and 10 nM (inactive)
same,luciferase signal,[14],340 AU (inactive)
same,log fold change Tl+ flux,[15],-0.0291 (inactive)
same,log fold change Tl+ flux,[16],0.26 (active)
same,log fold change Tl+ flux,[17],-0.29 (active)
NS(=O)(=O)c1cc2c(cc1Cl)NCNS2(=O)=O,nuclear beta-catenin stimulation,[1]; at 10 µM,0.4% (inactive)
same,nuclear beta-catenin stimulation,"[1]; stimulation, at 2 µM",0.8%
same,insulin secretion stimulation,[2],-1.9% (inactive)
same,viability decrease,[3],-1.55% (inactive)
same,tube area decrease,[4],-9% (inactive)
same,GLP1 secretion stimulation,[5],-0.3% (inactive)
same,inhibition of viability,[6],0.1% (inactive)
same,viability decrease (inhibition),[7],5.4% (inactive)
same,viability decrease (inhibition),[8],-1% (inactive)
same,inhibition,[9],-1.9% (inactive)
same,mean signal,[10],233 (inactive)
same,red/green cell ratio (normalised),[11],0.89 (inactive)
same,normalised cell number,[11]; [18],1.24
same,normalised cell number,[11]; [19],1.11
same,z-score,[12]; [20],-0.267 (inactive) and -0.584 (inactive)
same,z-score,[12]; [21],0.408 and -0.255
same,remaining NAD,[13],10 nM (inactive)
same,luciferase signal,[14],96 AU (inactive)
same,log fold change Tl+ flux,[15],-0.0347 (inactive)
same,log fold change Tl+ flux,[16],-0.00418 (inactive)
same,log fold change Tl+ flux,[17],-0.0515 (inactive)
